# Reference: PubChem BioAssay (NCATS)
# Activity calls are given as the source filed them. Calls come from the whole dose curve; as a rule, active = well fitted activation curve with a large enough effect; inconclusive = small, poorly fitted or top-dose-only effect; inactive = flat fitted curve, though single readings scatter.
# Assay: Cellular Toxicity (caspase-3) SK-N-SH (AID 661)
# Details: SK-N-SH caspase-3 activation, qHTS, DMSO as zero, staurosporine as full; series mostly up to 91.7 µM
# From the text: NIH Chemical Genomics Center [NCGC]
# NIH Molecular Libraries Screening Centers Network [MLSCN]
# National Institutes of Environmental Health Sciences [NIEHS]
# National Toxicology Program [NTP]
# We have developed a 1536-well cell-based assay for quantitative high throughput screening (qHTS) against a number of cell lines to determine in vitro caspase 3/7 activity of small molecules. This particular assay uses the SK-N-SH cell line which is derived from human neuroblastoma.
# NCGC Assay Protocol Summary:
# The Caspase-Glo 3/7 assay (Promega) is a homogeneous method to measure caspase-3 and caspase-7 activities in cultured cells. The quantitation of caspase 3/7 activity is based on the cleavage of a peptide-aminoluciferin substrate. After caspase cleaves the substrate the free aminoluciferin is liberated and serves as the substrate of luciferase, which generates the light. The luminescent signal is proportional to amount of caspase 3/7 activity present.
# Using the Caspase-Glo 3/7 assay, the amount of caspase 3/7 activity was measured in the SK-N-SH cell line with complete culture medium following compound treatment for 16 hours. The assay was performed in opaque white 1536-well plates. In the screen, tamoxifen and staurosporine were used as positive controls. Library compounds were measured for their ability to cause the activation of caspase 3/7 in the cell line, as reflected by an increase in luminescence signal, in a concentration-dependent manner. Data were normalized to the controls for basal activity (DMSO only) and 100% stimulation (10 uM staurosporine). AC50 values were determined from concentration-response data modeled with the standard Hill equation.
# qHTS protocol for caspase 3/7 assay in SK-N-SH cells
# [Step] [Parameter] [Value] [Description]
# 1. Reagent; 5 uL; 1500 SK-N-SH cells/well
# 2. Time; 5 hr; 37 °C incubation
# 4. Controls; 23 nL; Tamoxifen 0.23 uM to 100 uM & staurosporine 1.4 pM to 100 uM
# 5. Time; 16 hr; 37 °C incubation
# 6. Reagent; 5 uL; Caspase-Glo 3/7 reagent
# 7. Time; 1 hr; Room Temperature
# 8. Detection; Luminescence; Viewlux plate reader
# Keywords: caspase 3/7, apoptosis, SK-N-SH cell line, luminescence, NTPHTS, NTPHTS_NCGC, NIEHS, EPA, DSSTox, MLSMR, MLSCN, NIH Roadmap, qHTS, NCGC
row,Structure (SMILES),outcome
1,C#CCO,inactive
2,CCCCCCCCn1sccc1=O,inactive
3,O=[N+]([O-])C(Br)Br,inactive
4,Nc1ccccc1C(=O)OCCc1ccccc1,inactive
5,CN(C)c1ccc(N=O)cc1,inactive
6,[CH3][Hg][Cl],inactive
7,Oc1c(Br)c(Br)c(Br)c(Br)c1Br,inactive
8,O=C1C2(Cl)C3(Cl)C4(Cl)C(Cl)(Cl)C5(Cl)C3(Cl)C1(Cl)C5(Cl)C24Cl (centres undefined),inactive
9,CC(C)CC(C)Nc1ccc(Nc2ccccc2)cc1 (centres undefined),inactive
10,O=C(CCl)c1ccccc1,inactive
11,CC(=O)[O-].CC(=O)[O-].O.O.[Cd+2],inactive
12,C[C@@H]1CC[C@@]2(OC1)O[C@H]1[C@@H](O)[C@H]3[C@@H]4CC[C@H]5C[C@@H](O[C@@H]6O[C@H](CO)[C@H](O[C@@H]7O[C@H](CO)[C@@H](O)[C@H](O[C@@H]8OC[C@@H](O)[C@H](O)[C@H]8O)[C@H]7O[C@@H]7O[C@H](CO)[C@@H](O)[C@H](O[C@@H]8O[C@H](CO)[C@@H](O)[C@H](O)[C@H]8O)[C@H]7O)[C@H](O)[C@H]6O)[C@H](O)C[C@]5(C)[C@H]4CC[C@]3(C)[C@H]1[C@@H]2C,inactive
13,FC(F)(F)c1ccc(Cl)cc1,inactive
14,Clc1ccc(C(c2ccc(Cl)cc2)C(Cl)Cl)cc1,inactive
15,O=C(O)C1C(C(=O)O)C2(Cl)C(Cl)=C(Cl)C1(Cl)C2(Cl)Cl (centres undefined),inactive
16,[Cd+2].[Cl-].[Cl-],inactive
17,C(=NC1CCCCC1)=NC1CCCCC1,inactive
18,COP(=O)(OC)O/C(=C\Cl)c1cc(Cl)c(Cl)cc1Cl,inactive
19,c1ccc2cc3c(cc2c1)-c1cccc2cccc-3c12,inactive
